The experiment concerns the target ParRC(pCW3) (Clostridium perfringens plasmid pCW3, UniProt Q1PLJ8 1-87). Put plainly: SPR; high values mean tight binding. As to conditions: protein: recombinant; tags: C-terminal His6; chain copies: 4; label: 3' 20-nt overhang of comp strand annealed to immobilized 5'-biotin ReDCaT linker; dsDNA, one strand shown.
Turning to ACAATTTTACGTAATTTAGATTTTGCAAGT, the binding signal is 48.4 RU.

As for ATTTTACGGAAAATGCTTGATTTAGATTGA, the binding signal is 9.2 RU.

In the case of AATTAAAAACATCACAATTTTACGTAATGA, the binding signal was 256 RU.

Turning to TTTTGCAAGTAAAAAACATCACAATTTTAC, the binding signal came out at 217 RU.

As for AAACATCACAATTTTACGGAAAATGCTTGA, the binding signal came out at 282 RU.

Turning to AATTTTACATAATAGAAAGGATTGATAAAA, the binding signal came out at 3.1 RU.

In the case of GTAATTTAGATTTTGCAAGTAAAAAACATC, the binding signal was found to be 42.6 RU.

Turning to CATAAACATCACAATTTTACGTAATTTAGA, the binding signal was 348 RU.

Consider ACAATTTTACATAATAGAAAGGATTGATAA, for which the binding signal came to 4.3 RU.

As to AAAATGAAAAAAACATCACAATTTTACGGA, the binding signal was determined as 250 RU.

For AAAAAACATCACAATTTTACATAATAGAAA, the binding signal is 311 RU.

For ATCACAATTTTACGTAATGACAGTTTGTTG, the binding signal is 54.7 RU.

In the case of AATATAAAAACATAAACATCACAATTTTAC, the binding signal stood at 155 RU.

(Values after publication PMC9426499.)
